Measured values: PubChem BioAssay
Active and inactive are the calls of the source. Unless noted, how the calls were made is not given here.

How the values were obtained:
[1] = compounds binding Alexa647 anti-His antibody – biochemical, small-molecule microarray, 635 nm fluorescence, artefact control for SMM control protein annotation, primary screen (AID 1128); conditions: higher = more signal;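 further: score merges feature fluorescence with signal-to-noise for each printed compound spot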
[2] = test system: Human papillomavirus type 1a E7 protein (residues 1-88); test: HPV1a E7 small-molecule binders, primary screen, biochemical, small-molecule microarray, residues 1-88, 635 nm (AID 1129); conditions: small-molecule microarray binding, fluorescence 635 nm; higher = more signal
[3] = biological target: Focal adhesion kinase 1 (Homo sapiens) (UniProt Q05397); test: PTK2 protein binding on printed compound slides – biochemical, small-molecule microarray, 635/667 nm fluorescence, BSA, DTT, primary screen (AID 1130); conditions: 635 nm fluorescence, higher = more signal;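 further: composite of spot emission at 667 nm and signal to noise over triplicate slides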
Chain of Focal adhesion kinase 1 (Homo sapiens) (Q05397 whole entry, looked up): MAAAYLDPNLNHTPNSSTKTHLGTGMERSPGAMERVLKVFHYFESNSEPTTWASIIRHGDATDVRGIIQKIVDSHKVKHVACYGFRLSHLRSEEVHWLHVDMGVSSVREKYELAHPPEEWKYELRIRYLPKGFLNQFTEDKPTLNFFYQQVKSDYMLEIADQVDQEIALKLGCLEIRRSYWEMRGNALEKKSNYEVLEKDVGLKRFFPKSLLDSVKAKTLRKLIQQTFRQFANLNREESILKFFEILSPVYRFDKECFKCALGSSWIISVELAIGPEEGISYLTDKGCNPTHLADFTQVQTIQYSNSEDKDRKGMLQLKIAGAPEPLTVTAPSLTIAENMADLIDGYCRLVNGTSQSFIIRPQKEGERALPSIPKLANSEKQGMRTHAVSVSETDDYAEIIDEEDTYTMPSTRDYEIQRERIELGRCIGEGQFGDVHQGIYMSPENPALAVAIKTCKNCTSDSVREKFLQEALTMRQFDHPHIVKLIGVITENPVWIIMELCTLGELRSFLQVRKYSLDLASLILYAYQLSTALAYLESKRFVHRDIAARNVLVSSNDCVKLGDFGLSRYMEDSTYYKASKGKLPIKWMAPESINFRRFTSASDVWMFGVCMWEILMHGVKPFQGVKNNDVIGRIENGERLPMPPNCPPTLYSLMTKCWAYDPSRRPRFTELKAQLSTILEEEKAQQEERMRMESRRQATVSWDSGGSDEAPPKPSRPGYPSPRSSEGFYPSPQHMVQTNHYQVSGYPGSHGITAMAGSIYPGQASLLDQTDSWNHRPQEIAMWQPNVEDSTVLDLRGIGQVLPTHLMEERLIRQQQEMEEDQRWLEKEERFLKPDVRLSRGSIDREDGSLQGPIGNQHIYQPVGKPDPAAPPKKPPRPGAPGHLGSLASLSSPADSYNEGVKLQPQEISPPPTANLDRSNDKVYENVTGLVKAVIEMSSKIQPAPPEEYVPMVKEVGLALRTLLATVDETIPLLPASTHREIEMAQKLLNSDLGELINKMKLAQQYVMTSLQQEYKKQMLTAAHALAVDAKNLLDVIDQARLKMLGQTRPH

[4] = test system: Fibrinogen (Alexa647-labelled); test: Alexa647-fibrinogen binding to printed small molecules – biochemical, small-molecule microarray, 635/667 nm fluorescence, artefact control for SMM control-protein annotation, profiling panel (AID 1131); conditions: fibrinogen-A647 binding fluorescence, higher = more signal;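 further: z-score merges 667 nm fluorescence with per-spot signal-to-noise over triplicate slides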
[5] = biological target: Follistatin (Homo sapiens) (UniProt P19883); test: FST protein binding to printed compounds – biochemical, small-molecule microarray, 635/667 nm fluorescence, primary screen (AID 1132); conditions: 635 nm fluorescence, higher = more signal
Chain of Follistatin (Homo sapiens) (P19883 whole entry, looked up): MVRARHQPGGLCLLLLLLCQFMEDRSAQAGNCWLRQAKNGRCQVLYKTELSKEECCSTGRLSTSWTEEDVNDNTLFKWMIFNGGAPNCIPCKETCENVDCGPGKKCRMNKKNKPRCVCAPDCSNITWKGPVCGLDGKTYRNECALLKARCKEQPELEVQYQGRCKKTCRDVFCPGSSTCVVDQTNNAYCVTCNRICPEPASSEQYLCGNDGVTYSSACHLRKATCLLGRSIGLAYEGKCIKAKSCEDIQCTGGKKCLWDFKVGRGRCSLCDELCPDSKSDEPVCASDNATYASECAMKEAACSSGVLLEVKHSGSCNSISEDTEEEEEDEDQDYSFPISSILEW

[6] = biological target: Fibroblast growth factor 2 (Homo sapiens) (UniProt P09038); test: basic fibroblast growth factor binding to printed compounds – biochemical, small-molecule microarray, 635/667 nm fluorescence, primary screen (AID 1133); conditions: FGF2, fluorescence 635/667, higher = more signal
Chain of Fibroblast growth factor 2 (Homo sapiens) (P09038 whole entry, looked up): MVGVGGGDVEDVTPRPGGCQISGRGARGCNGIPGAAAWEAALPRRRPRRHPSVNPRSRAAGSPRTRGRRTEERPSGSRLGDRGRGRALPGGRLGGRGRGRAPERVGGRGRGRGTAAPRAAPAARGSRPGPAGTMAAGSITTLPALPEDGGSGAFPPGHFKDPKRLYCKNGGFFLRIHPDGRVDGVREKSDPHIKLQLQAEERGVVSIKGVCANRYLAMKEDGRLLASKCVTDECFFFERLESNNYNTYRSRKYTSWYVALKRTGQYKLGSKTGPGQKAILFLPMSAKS

[7] = JC-1 mitochondrial potential readout, lung cancer cells – cell-based, A549, JC-1 fluorescence, basal, 24 h, 100 nL, profiling panel (AID 1138); conditions: higher = more signal;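 further: A549 lung adenocarcinoma cells under basal conditions with no added stimulus; test concentration not given here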
Lefty1 = Lefty1 protein binding to printed compounds – biochemical, small-molecule microarray, 635/667 nm fluorescence, primary screen (AID 1139); conditions: fluorescence 635/667, higher = more signal
[8] = test system: wheat germ agglutinin (Triticum aestivum), Alexa647-labelled; test: Alexa647-WGA lectin binding to printed small molecules – biochemical, small-molecule microarray, 635/667 nm fluorescence, artefact control for SMM control-protein annotation, profiling panel (AID 1140); conditions: WGA-A647 binding, 635 nm fluorescence, higher = more signal;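 further: score merges 667 nm feature emission with signal to noise over triplicate slides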
[9] = biological target: Luciferin 4-monooxygenase (Photinus pyralis) (UniProt P08659); test: inhibition of purified Photinus pyralis luciferase – biochemical, luminescence, purified enzyme, 2006 set, primary screen (AID 1141); conditions: purified firefly luciferase, SteadyGlo luminescence, 30 min; higher = more signal, called active from +8 up or from −8 down;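 further: cell-free assay with purified firefly luciferase at 100 ng per well in PBS; test concentration not given here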
Chain of Luciferin 4-monooxygenase (Photinus pyralis) (P08659 whole entry, looked up): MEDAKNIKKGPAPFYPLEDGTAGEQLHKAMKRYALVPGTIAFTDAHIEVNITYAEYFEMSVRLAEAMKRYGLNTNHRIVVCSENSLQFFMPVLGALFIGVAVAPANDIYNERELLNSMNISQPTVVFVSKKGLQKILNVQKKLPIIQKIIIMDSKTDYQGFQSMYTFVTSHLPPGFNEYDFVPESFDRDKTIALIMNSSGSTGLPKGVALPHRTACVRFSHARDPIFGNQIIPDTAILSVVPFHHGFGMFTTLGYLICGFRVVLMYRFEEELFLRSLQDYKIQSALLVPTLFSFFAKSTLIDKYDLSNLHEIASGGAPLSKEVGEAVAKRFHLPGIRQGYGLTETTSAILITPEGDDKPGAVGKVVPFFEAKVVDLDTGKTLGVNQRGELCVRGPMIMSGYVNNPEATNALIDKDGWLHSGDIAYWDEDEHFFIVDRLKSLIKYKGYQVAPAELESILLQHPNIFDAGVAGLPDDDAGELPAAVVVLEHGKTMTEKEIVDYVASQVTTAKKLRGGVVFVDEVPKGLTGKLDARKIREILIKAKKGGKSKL

[10] = test system: Wnt5a (protein binding on small-molecule microarray); test: small molecules binding Wnt5a protein – biophysical, small-molecule microarray, 635/667 nm fluorescence, primary screen (AID 1142); conditions: 635 nm fluorescence, higher = more signal;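 further: fluorescence read at 667 nm with signal to noise per printed feature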
[11] = ATP-based viability of Huh7 replicon cells – cell-based, CellTiter-Glo luminescence, basal, 48 h, cytotoxicity control for HCV replication inhibitor project, primary screen (AID 1143); conditions: higher = more signal, called active from +8 up or from −8 down;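 further: Huh7 hepatoma cells carrying a hepatitis C replication reporter with no stimulus; test concentration not given here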
[12] = Pseudomonas biofilm growth suppression – PAO1 strain, BacTiter-Glo luminescence, LB-PBS, primary screen (AID 1144); conditions: P. aeruginosa PAO1 biofilm, 12 h, higher = more signal
[13] = basal CRE-LacZ reporter activity in PC12 – cell-based, unstimulated, primary screen (AID 1145); conditions: no forskolin, luminescence, 4.5 h, higher = more signal, called active from +8 up or from −8 down
[14] = forskolin-driven CRE-LacZ activity in PC12 – cell-based, CRE-LacZ reporter, forskolin-stimulated, primary screen (AID 1146); conditions: luminescence, 4.5 h, higher = more signal, called active from +8 up or from −8 down;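 further: PC12 cells with 6xCRE LacZ reporter stimulated by forskolin 10 µM; beta-galactosidase reporter signal reflecting CREB driven transcription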
[15] = biological target: Streptavidin (Streptomyces avidinii) (UniProt P22629); test: compounds binding control protein streptavidin – biophysical, small-molecule microarray, 635/667 nm fluorescence, artefact control for SMM compound annotation, primary screen (AID 1147); conditions: higher = more signal;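 further: signal reflects streptavidin binding to arrayed compounds as a control protein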
Chain of Streptavidin (Streptomyces avidinii) (P22629 whole entry, looked up): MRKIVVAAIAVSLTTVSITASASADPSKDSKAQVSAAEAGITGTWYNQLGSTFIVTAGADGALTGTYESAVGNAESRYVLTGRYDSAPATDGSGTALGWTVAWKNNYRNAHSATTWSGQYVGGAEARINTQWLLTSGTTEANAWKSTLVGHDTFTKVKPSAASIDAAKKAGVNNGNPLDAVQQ

[16] = probe aInhba binding on compound microarray – biochemical, small-molecule microarray, 635/667 nm fluorescence, primary screen (AID 1148); conditions: higher = more signal;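 further: score merges 667nm spot fluorescence with signal-to-noise for antibody binding to printed compounds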
Torsin-1A (Homo sapiens) [17] = biological target: Torsin-1A (Homo sapiens) (UniProt O14656); test: TOR1A wild-type binding on microarray – cell lysate, small-molecule microarray, lysate, 635/667 nm, primary screen (AID 1149); conditions: COS7 hTOR1A-WT lysate, 635 nm fluorescence, higher = more signal
Chain of Torsin-1A (Homo sapiens) (O14656 whole entry, looked up): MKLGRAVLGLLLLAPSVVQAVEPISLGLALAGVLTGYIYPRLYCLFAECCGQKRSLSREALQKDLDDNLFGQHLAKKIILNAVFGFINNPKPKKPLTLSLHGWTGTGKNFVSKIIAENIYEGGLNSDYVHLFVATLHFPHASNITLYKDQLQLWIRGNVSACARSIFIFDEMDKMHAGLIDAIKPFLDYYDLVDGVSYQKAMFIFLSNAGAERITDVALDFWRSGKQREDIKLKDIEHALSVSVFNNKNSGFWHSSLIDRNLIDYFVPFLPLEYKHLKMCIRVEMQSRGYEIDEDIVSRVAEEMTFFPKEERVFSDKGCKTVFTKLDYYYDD

Torsin-1A (Homo sapiens) [18] = biological target: Torsin-1A (Homo sapiens) (UniProt O14656); test: torsin A mutant lysate binding on microarrays – cell lysate, small-molecule microarray, COS7 lysate, 635/667 nm fluorescence, primary screen (AID 1150); conditions: COS7 hTOR1A mutant lysate, 635 nm fluorescence, higher = more signal;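 further: score pools 667 nm emission and signal to noise measuring lysate protein binding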
[19] = test system: Sonic hedgehog protein (Shh); test: Sonic hedgehog microarray binding compounds – biochemical, small-molecule microarray, 635/667 nm fluorescence, primary screen (AID 1151); conditions: 635 nm fluorescence, higher = more signal;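 further: Shh protein binding to compounds spotted on small-molecule microarray slides; score combines spot fluorescence intensity with signal-to-noise across triplicate slides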

SMILES	composite z-score [1]	composite z-score [2]	composite z-score [3]	composite z-score [4]	composite z-score [5]	composite z-score [6]	z-score [7]	composite z-score (Lefty1)	composite z-score [8]	z-score [9]	composite z-score [10]	z-score [11]	z-score [12]	z-score [13]	z-score [14]	composite z-score [15]	composite z-score [16]	composite z-score (Torsin-1A (Homo sapiens) [17])	composite z-score (Torsin-1A (Homo sapiens) [18])	composite z-score [19]
C=C(C)[C@@H]1CC=C(C(O)C2C=CC3C(=O)N(C4CCCCC4)C(=O)C3N2Nc2ccc(OC)cc2)CC1 (stereo not given in full)	0.736	1.21	0.589	1	1.17	0.723	0.677	0.606	0.46	-0.392 (inactive)	0.187	-1.7 (inactive)	-0.645 (inactive)	0.369 (inactive)	-0.317 (inactive)	1.12	-0.0521	-0.0445	0.6	0.966
CN(C)CCCCCCNC(=O)[C@@H]1C[C@@H]2C(=O)NCC(=O)N2[C@@H]1c1ccc(O)cc1	2.07	1.18	1.28	0.842	1.42	1.65	-0.736	1.68	0.974	0.335 (inactive)	0.781	-0.981 (inactive)	-0.162 (inactive)	0.147 (inactive)	0.625 (inactive)	0.28	-0.102	0.97	1.32	1.93
CC(C)NC(=O)[C@@]1(Cc2ccccc2I)c2ccccc2C(=O)N(Cc2ccccc2C(F)(F)F)[C@H]1c1ccc(CO)cc1	0.992	0.906	0.601	0.75	0.464	0.125	1.29	0.266	1.15	-0.793 (inactive)	0.0851	-1.7 (inactive)	0.358 (inactive)	0.856 (inactive)	-0.151 (inactive)	-0.503	0.225	-0.158	0.644	0.66
COCCOC(=O)N1C(=O)[C@@]2(c3cc(C#Cc4ccc(OC)cc4)ccc31)[C@H](C(=O)N1CCc3cc(OC)c(OC)cc3C1)[C@H]1C(=O)O[C@H](c3ccccc3)[C@H](c3ccccc3)N1[C@@H]2c1ccc(O)cc1	1.13	1.21	0.226	0.753	1.25	1.17	-0.406	0.606	0.659	-1.35 (inactive)	0.783	-0.637 (inactive)	0.693 (inactive)	-0.0688 (inactive)	0.236 (inactive)	0.802	1.06	0.58	0.984	0.813
NC(=O)[C@H]1[C@@H]2C(=O)O[C@@H](c3ccccc3)[C@@H](c3ccccc3)N2[C@@H](c2ccc(O)cc2)[C@]12C(=O)Nc1ccc(C#CC3(O)CCCCCC3)cc12	1.55	1.23	0.505	0.946	1.24	1.58	-1.43	0.889	0.949	0.268 (inactive)	0.0428	-4.82 (inactive)	-0.947 (inactive)	0.272 (inactive)	1.09 (inactive)	0.387	0.0074	0.375	1.37	1.46
